The text below walks through data of PubChem BioAssay (NCATS).

Assay [1] concerns the target Glutathione peroxidase 1 (Homo sapiens) (UniProt P07203). As to the kind of experiment: Primary qHTS Assay for Inhibitors of Recombinant Selenoprotein Glutathione Peroxidase 1 (GPX1) (AID 1845191). The essentials: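 GPX1 10 nM, GR 100 nM, GSH 1 mM, NADPH 0.5 mM, CHP 0.5 mM (final). 30-min cpd preincubation, RT. Ex340/Em450 read t=0, t=15 min.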
(In general: Quantitative high-throughput screening tests each substance at several concentrations.)

The target of assay [2] is Phospholipid hydroperoxide glutathione peroxidase GPX4 (Homo sapiens) (UniProt P36969). The assay can be described thus: Primary qHTS Assay for Inhibitors of Recombinant Selenoprotein Glutathione Peroxidase 4 (GPX4) (AID 1845192). The method, boiled down:
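qHTS, GR-coupled: GPX4 200 nM + cpd 30 min RT → GSH 1 mM, NADPH 0.5 mM, GR 100 nM → CHP 0.5 mM start; fluor 340/450 at t0 and t15 min; no-enzyme wells as control.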

SMILES strings stand for the structures. Results filed as inconclusive are left out. Where a call stands in place of a potency, no number is given. Active and inactive are the calls of the source. Calls come from the whole dose curve; as a rule, active = well fitted inhibition curve with a large enough effect; inconclusive = small, poorly fitted or top-dose-only effect; inactive = flat fitted curve, though single readings scatter. Where a SMILES comes first, the peptide text is derived from it. Bridges are numbered along the chain shown (N, C = ends). [ ]: non-standard residue; d: D form. hArg = N=C(N)NCCCC[C@H](N)C(=O)O; Mpa = O=C(O)CCS
Note: nearly all actives have a fitted effect of over 65% in size.

Sequence of Glutathione peroxidase 1 (Homo sapiens) (P07203 whole entry, looked up): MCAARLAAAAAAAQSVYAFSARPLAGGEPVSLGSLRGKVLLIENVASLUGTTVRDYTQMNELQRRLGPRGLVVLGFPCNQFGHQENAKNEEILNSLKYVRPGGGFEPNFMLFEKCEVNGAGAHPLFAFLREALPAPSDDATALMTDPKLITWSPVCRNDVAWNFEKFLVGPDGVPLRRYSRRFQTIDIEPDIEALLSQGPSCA
Sequence of Phospholipid hydroperoxide glutathione peroxidase GPX4 (Homo sapiens) (P36969 whole entry, looked up): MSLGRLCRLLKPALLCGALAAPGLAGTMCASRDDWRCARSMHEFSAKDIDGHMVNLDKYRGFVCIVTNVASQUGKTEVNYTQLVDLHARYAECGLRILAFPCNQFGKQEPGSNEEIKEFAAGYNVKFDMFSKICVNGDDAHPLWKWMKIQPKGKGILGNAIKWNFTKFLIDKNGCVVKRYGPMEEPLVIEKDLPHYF

For the compound `C[C@]1(Cn2ccnn2)[C@H](C(=O)O)N2C(=O)C[C@H]2S1(=O)=O`, the Potency result in assay [1] and in assay [2] was “inactive” in each case. For the compound `CCOC(=O)[C@H](CCc1ccccc1)N[C@@H](C)C(=O)N1CCC[C@H]1C(=O)O`, the Potency entry in assay [1] and in assay [2] was “inactive” throughout. `CC[N+](C)(CC)CCOC(=O)C1c2ccccc2Oc2ccccc21`: the Potency result in assay [1] and in assay [2] was “inactive” throughout. Consider `O=C(c1ccccc1)C(O)c1ccccc1` (stereo not given), for which the Potency entry in assay [1] and in assay [2] was “inactive” in each case.

In the case of `CC(=O)Nc1ccccc1`, the Potency result in assay [1] and in assay [2] was “inactive” each time.

In the case of `OC(CCN1CCCC1)(c1ccccc1)C1CCCCC1` (stereo not given), the Potency result in assay [2] was “inactive”. On to `CCCCC1(COC(=O)CCC(=O)O)C(=O)N(c2ccccc2)N(c2ccccc2)C1=O`, for which the Potency entry in assay [1] and in assay [2] was “inactive” each time.

As for `CC(=O)OC[C@H]1O[C@@](COC(C)=O)(O[C@H]2O[C@H](COC(C)=O)[C@@H](OC(C)=O)[C@H](OC(C)=O)[C@H]2OC(C)=O)[C@@H](OC(C)=O)[C@@H]1OC(C)=O`, the Potency entry in assay [1] and in assay [2] was “inactive” each time. Consider `CC1CCN(CCCC(=O)c2ccc(F)cc2)CC1`, for which the Potency result in assay [1] and in assay [2] was “inactive” each time. For `CC(=O)[C@@]1(O)CC[C@H]2[C@@H]3C[C@H](C)C4=CC(=O)C=C[C@]4(C)[C@@]3(F)[C@@H](O)C[C@@]21C`, the Potency entry in assay [1] and in assay [2] was “inactive” in each case. Consider `CCCC(O)C(CC)CO` (stereo not given), for which the Potency result in assay [1] and in assay [2] was “inactive” each time. As to `COc1ccc(NS(=O)(=O)c2ccc(N)cc2)nn1`, the Potency result in assay [1] and in assay [2] was “inactive” in each case. As for `O=C1C(c2[nH]c3ccccc3c2O)=Nc2ccccc21`, the Potency entry in assay [1] and in assay [2] was “inactive” in each case. Take `FC(F)(F)C(Cl)Br` (stereo not given): the Potency entry in assay [1] and in assay [2] was “inactive” each time.

On to `CCOC(=O)OC(C)OC(=O)[C@@H]1N2C(=O)[C@@H](NC(=O)[C@H](N)c3ccccc3)[C@H]2SC1(C)C` (stereo not given in full), for which the Potency entry in assay [1] and in assay [2] was “inactive” each time. As for `CC(CN(C)C)C(C)(O)Cc1ccc(Cl)cc1` (stereo not given), the Potency result in assay [1] and in assay [2] was “inactive” each time. As to `CCOc1cc(NC(C)=O)ccc1C(=O)OC`, the Potency result in assay [1] and in assay [2] was “inactive” in each case.

On to `Cc1c(N(C)C)c(=O)n(-c2ccccc2)n1C`, for which the Potency entry in assay [1] and in assay [2] was “inactive” in each case. Regarding `COC(=O)c1cccnc1`, the Potency entry in assay [1] and in assay [2] was “inactive” each time. As to `NC(=O)CCCCC1CCSS1` (stereo not given), the Potency entry in assay [1] and in assay [2] was “inactive” throughout. With `Cc1c(NC(=O)c2cccnc2)c(=O)n(-c2ccccc2)n1C`, the Potency result in assay [1] and in assay [2] was “inactive” throughout. Regarding `Nc1ccc(S(=O)(=O)c2ccc(N)cc2)cc1`, the Potency entry in assay [1] and in assay [2] was “inactive” each time. As for `CC1CC(OC(=O)c2ccccc2O)CC(C)(C)C1` (stereo not given), the Potency entry in assay [1] and in assay [2] was “inactive” throughout. On to `C[N+]1(C)CCCC(OC(=O)C(O)(c2ccccc2)c2ccccc2)C1` (stereo not given), for which the Potency entry in assay [1] and in assay [2] was “inactive” throughout.

Consider `CC(=O)N(CC(O)CN(C(C)=O)c1c(I)c(C(=O)NCC(O)CO)c(I)c(C(=O)NCC(O)CO)c1I)c1c(I)c(C(=O)NCC(O)CO)c(I)c(C(=O)NCC(O)CO)c1I` (stereo not given), for which the Potency result in assay [1] and in assay [2] was “inactive” each time. With `CC(C)CCCC(C)CCCC(C)CCCCC(C)CCCC(C)CCCC(C)C` (stereo not given), the Potency result in assay [1] and in assay [2] was “inactive” in each case.

In the case of `CC(C)=CCC/C(C)=C/CO`, the Potency result in assay [1] and in assay [2] was “inactive” throughout. In the case of `NC(=O)[C@@H]1CSSCCC(=O)N[C@@H](CCCCN=C(N)N)C(=O)NCC(=O)N[C@@H](CC(=O)O)C(=O)N[C@@H](Cc2c[nH]c3ccccc23)C(=O)N2CCC[C@H]2C(=O)N1` ([Mpa][hArg]GDWPC-NH2; disulfide 1-7), the Potency entry in assay [1] and in assay [2] was “inactive” throughout.
